According to PubChem BioAssay (NCI):
“And” between values parts separate entries of the source, which are not always exact repeats. Equal entries are not always repeated. The panel holds about 79,000 compounds, 15% with a hit somewhere; the sample as a whole holds those more often. The source made the active and inactive calls. No stated cut-off is given here; in the data, active means growth inhibition above about 70%; inactive means the rest.

Tests used:
[1] = NCI Yeast Anticancer Drug Screen. Data for the rad50 strain (AID 155);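 further: 0% = growth of vehicle-only cultures of the same strain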; conditions: S. cerevisiae rad50 strain growth inhibition, hits give high values; at 50.0 µM unless noted
How it was run: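 Growth of the mutant yeast was measured after compound exposure and referenced to vehicle-treated cultures.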

[2] = NCI Yeast Anticancer Drug Screen. Data for the mec2-1 strain (AID 157); conditions: S. cerevisiae mec2-1 strain, hits give high values; at 50.0 µM unless noted
How it was run: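 Each compound was tested on mec2-1 yeast, a strain altered in DNA damage repair or cell cycle control. Growth inhibition is reported relative to vehicle.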

[3] = NCI Yeast Anticancer Drug Screen. Data for the sgs1 mgt1 strain (AID 161);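 further: 0% = growth of cultures given vehicle only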; conditions: S. cerevisiae sgs1 mgt1 strain, hits give high values; at 50.0 µM unless noted
How it was run: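 Mutant yeast exposed to compound; growth scored against vehicle-only wells.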

[4] = NCI Yeast Anticancer Drug Screen. Data for the cln2 rad14 strain (AID 165);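 further: 0% = growth equal to vehicle treated cultures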; conditions: S. cerevisiae cln2 rad14 strain, hits give high values; at 50.0 µM unless noted
How it was run: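 Test compounds were added to cln2 rad14 yeast cultures; inhibition of growth was then determined by comparison with vehicle treatment.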

[5] = NCI Yeast Anticancer Drug Screen. Data for the bub3 strain (AID 167); conditions: S. cerevisiae bub3 mutant strain, hits give high values; at 50.0 µM unless noted
How it was run: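 Whole-cell yeast assay. The mutant strain was incubated with compounds, and growth inhibition was determined by comparison with vehicle-treated cells.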

[6] = NCI Yeast Anticancer Drug Screen. Data for the mlh1 rad18 strain (AID 175); conditions: S. cerevisiae mlh1 rad18 strain growth inhibition, hits give high values; at 50.0 µM unless noted
How it was run: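 Inhibition values reflect reduced growth of mutant yeast versus vehicle-treated controls following compound exposure; the mutations affect DNA damage repair.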

Measured: growth inhibition

CCCCC(C#N)C(=O)NC(N)=O (stereo not given)
inactive: [1] -7% | [2] 3.2% | [3] -8.05% | [4] 0.4% | [5] 4.85% | [6] -7.25%

O=[N+]([O-])c1cccnc1S(=O)(=O)c1ccccc1
inactive: [1] 36.9% | [2] 5.7% | [3] 12.2% | [4] 4.75% | [5] 6.2% | [6] -0.15%

CCOC(=O)c1c(C)cc(=O)oc1C
inactive: [1] -8.65% and 3.95% | [2] 7.55% and -1.6% | [3] -4.65% and -3.25% | [4] -31.3% and -11.1% | [5] 2.3% and -1.7% | [6] -11.8% and 8.75%

CC(Oc1c(Cl)cc(Cl)cc1Cl)C(=O)O (stereo not given)
inactive: [1] -13.7% | [2] -51.8% | [3] -8.6% | [4] 12.8% | [5] -34.9% | [6] -15.8%

Cc1ccc(C(=O)NNC(=O)c2ccc(C)cc2)cc1
inactive: [1] -10.5% | [2] -18.4% | [3] -11.1% | [4] 2.8% | [5] -10.9% | [6] -5.15%

CCOc1cc2c(cc1C(C)c1ccc(O)cc1)OCO2 (stereo not given)
active: [1] 99.5% | [2] 99.7% | [3] 99.7% | [4] 99.7% | [5] 99.5% | [6] 99.5%

CSc1nc2c(nc(N)n2C2OCC(O)C(O)C2O)c(=O)n1C (stereo not given)
inactive: [1] 12.1% | [2] 14.1% | [3] 22.6% | [4] 32.6% | [5] 17.9% | [6] 32.2%

CC(Oc1ccc(OCC2CCCCC2)cc1)C(=O)N(CCO)CCO (stereo not given)
inactive: [1] 21.2% | [2] -19.9% | [3] 25.6% | [4] 11.9% | [5] -43.4% | [6] 6.65%

Cc1ccc(C(C)C)c(Oc2cc(C)ccc2C(C)C)c1
inactive: [1] -17.9% | [2] 7.1% | [3] -6.8% | [4] -37.8% | [5] -17.5% | [6] -19.8%

NC(=S)C(=S)N=Cc1c(O)c2ccccc2oc1=O
inactive: [1] 39.3% | [2] 29.9% | [3] 63.1% | [4] 18.9% | [5] 23.1% | [6] 40.5%

COc1cc(C(C)=O)ccc1OCOc1ccc(C(C)=O)cc1OC
inactive: [1] -4.65% | [2] -23.6% | [3] -3.7% | [4] -43% | [5] 5.95% | [6] -5.55%

Nc1c(F)cc(I)cc1F
inactive: [1] -3.95% | [2] 2.15% | [3] -2.2% | [4] -43% | [5] 10.2% | [6] 1.35%

COC(=O)c1ccccc1-c1ccccc1C(=O)O
inactive: [1] 1.2% | [2] -3.35% | [3] -5.45% | [4] -13.8% | [5] 8.3% | [6] -1.7%

CCCCCCCCCCCCCCCCCCCCCCCCCCO
inactive: [1] -16.2% | [2] -10.4% | [3] -13.8% | [4] -8.85% | [5] -1.3% | [6] -7.25%

CC(=O)NC1C(OCc2ccccc2)OC(CO)C(O)C1OC(C)C(=O)N[C@@H](C)C(=O)N[C@H](CCC(=O)OCCNc1c2ccccc2nc2cccc([N+](=O)[O-])c12)C(N)=O (stereo not given in full)
active: [1] 87.2% | [2] 90.8% | [3] 90.4% | [4] 90.5% | [5] 88.7% | [6] 86.8%

CCN(CC)CCC(=O)c1ccc(Cl)cc1
inactive: [1] 19.6% | [2] 21.4% | [3] 14.1% | [4] 10.3% | [5] 1.05% | [6] 17.4%

CCCNCCCCCCNc1cc(OC)cc2cccnc12
inactive: [1] 54.9% | [2] 6.05% | [3] 39.7% | [4] 63.4% | [5] 31.9% | [6] 54.3%

COc1ccc2c3c(ccc2c1)[C@@H]1C/C(=C(\OC(C)=O)C(F)(F)F)C(=O)[C@@]1(C)CC3
inactive: [1] -0.85% | [2] -4.85% | [3] 0.4% | [4] 20.8% | [5] -11.2% | [6] 20.3%

O=C(O)Nc1ccc(I)cc1
inactive: [1] -9.2% | [2] -10.2% | [3] 1.15% | [4] -25.9% | [5] -4.1% | [6] -12.4%

CC(C)(C)SC(=S)SCC(=O)c1ccc(F)cc1
inactive: [1] 4.35% | [2] -36.4% | [3] 8.65% | [4] -10.4% | [5] -1.65% | [6] 1.5%

CON(C)C(=O)CNC(=O)OCC1c2ccccc2-c2ccccc21
inactive: [1] 8% | [2] -6.05% | [3] 5.35% | [4] 2.15% | [5] -5% | [6] -29.3%

O=C1CC(Cc2n[nH]c3c2CCCC3)CC(=O)N1
inactive: [1] 4.2% | [2] 3.8% | [3] -4.8% | [4] 7.35% | [5] -2.15% | [6] -7.75%

COC(=O)C1NC(=O)C(N2C(=O)c3ccccc3C2=O)=CSC1(C)C (stereo not given)
inactive: [1] -15.8% | [2] -3.05% | [3] 1.15% | [4] -11.6% | [5] -48% | [6] -7.2%

O=C(COCC(=O)N/N=C/C=C/c1ccccc1)N/N=C/C=C/c1ccccc1
inactive: [1] 7.7% | [2] -6.3% | [3] -0.65% | [4] 3.35% | [5] -2.95% | [6] 19.2%

O=c1c(-c2ccccc2)c[nH]c2ccccc12
inactive: [1] 26.7% | [2] 16.6% | [3] 20.9% | [4] 8.45% | [5] -10.9% | [6] 44.5%

CN(C)c1ccc(-c2c3ccccc3nc3ccccc23)cc1
inactive: [1] -19.4% and -12.1% | [2] 9.35% and -6.05% | [3] 14.2% and -14.2% | [4] 0.05% and -26.1% | [5] 9.95% and -16.1% | [6] -4.7% and 5.8%

CCCCCCCCCCCC(=O)CCCCCCCCCCCC(=O)OC
inactive: [1] 2.15% | [2] 15.4% | [3] 17.1% | [4] 14.2% | [5] 45% | [6] -2.35%

N#C/C(=C\c1ccccc1)c1ccc(F)cc1
inactive: [1] 39.4% | [2] 42.1% | [3] 25.7% | [4] 18.4% | [5] 32.5% | [6] 25.8%

O=C(NC(=O)c1ccccc1)Oc1cccc2ccccc12
inactive: [1] 18.3% | [2] -0.1% | [3] 20.1% | [4] 7.85% | [5] 10.7% | [6] 22.8%

CC(C)CCNc1ccccc1
inactive: [1] 1.55% | [2] -7.65% | [3] -9.85% | [4] -2.8% | [5] 3.55% | [6] 0.45%

c1ccc(-n2ncn[n+]2-c2ccccc2)cc1
inactive: [1] 6.55% | [2] 4.4% | [3] -0.3% | [4] 28.4% | [5] 32.8% | [6] 5.15%

c1ccc2c(CC3NCCN3)cccc2c1
inactive: [1] -11.3% | [2] -32.2% | [3] -55.2% | [4] 10.8% | [5] -1.4% | [6] -13%

CN(C(=O)Cc1ccccc1)n1cn[n+](CC(=O)OC(C)(C)C)c1
inactive: [1] -3.65% | [2] -13.6% | [3] -12.4% | [4] -8.35% | [5] -24.6% | [6] -23.6%

Cc1cc(N)c(N)cc1C
inactive: [1] 45.1% | [2] 4.15% | [3] 52.2% | [4] 20.1% | [5] 35.9% | [6] 38.5%

CC(C)(C)C(C(=O)O)C(=O)O
inactive: [1] 11.2% | [2] 8% | [3] 0.45% | [4] -7.4% | [5] 5.2% | [6] 13.6%

CC1(CCC(=O)O)C(=O)C(=O)CC2C1CCC1(C)C(O)CCC21 (stereo not given)
inactive: [1] -9.5% | [2] -0.6% | [3] -7.25% | [4] 0.15% | [5] -4.1% | [6] -17.4%

CCCC(=O)OCC1OC(n2cc(F)c(=O)[nH]c2=O)CC1OC(=O)CCC (stereo not given)
inactive: [1] 4.1% | [2] 7.9% | [3] 13.9% | [4] -4.3% | [5] -13.9% | [6] 10.2%

Cc1ccccc1NS(=O)(=O)N1CCCCC1
inactive: [1] -11.8% | [2] -24.4% | [3] -4.3% | [4] 18.9% | [5] 22.1% | [6] -5.65%

O=C1NCC1c1ccccc1 (stereo not given)
inactive: [1] -12% | [2] -4.85% | [3] -8.65% | [4] 5.35% | [5] 19.1% | [6] 3.45%

NC(CSS(=O)(=O)O)=NCCCOCc1ccccc1
inactive: [1] 15.4% | [2] 7% | [3] 12.3% | [4] 10% | [5] 18.6% | [6] -7.2%
